Compound activity (PubChem)
GoLoco inh red: RGS12 GoLoco-Gai1 interaction inhibition; 0.44% of 230,000 active; P63096; Gai1:RGS12 GoLoco peptide FP, rhodamine, 10 min; Potency, µM (series often up to 61.6 µM), inactives show at the highest dose activity, negative = inhibition, most hits filed as inhibitors; active = well fitted inhibition curve with a large enough effect, not every such curve was filed as active; inactive = no such curve, though single readings can be large or run the other way; note: nearly all actives have a fitted effect of over 30% in size
Target sequence (P63096 whole entry, looked up): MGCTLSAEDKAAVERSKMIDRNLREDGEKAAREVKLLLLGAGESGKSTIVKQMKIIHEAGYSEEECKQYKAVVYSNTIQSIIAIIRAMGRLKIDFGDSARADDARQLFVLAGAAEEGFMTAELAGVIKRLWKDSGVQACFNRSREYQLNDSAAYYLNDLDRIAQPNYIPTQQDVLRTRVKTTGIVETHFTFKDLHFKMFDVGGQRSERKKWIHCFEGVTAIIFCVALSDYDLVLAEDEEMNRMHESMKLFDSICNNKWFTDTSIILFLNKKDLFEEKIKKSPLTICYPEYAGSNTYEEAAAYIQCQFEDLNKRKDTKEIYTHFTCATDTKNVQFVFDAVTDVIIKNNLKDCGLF
Tau fluor counter: counter-screen for tau fibril formation inhibitors. tau K18 P301L Alexa594 fluorescence, heparin fibrillization. Potency, µM (titrated, usually from 57.7 µM), for the others: at the highest dose activity change, negative = decrease. 0.93% of 280,000 active. AID 1463; note: nearly all actives have a fitted effect of over 55% in size
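Human K18 P301L tau (15 uM unlabeled plus 0.24 uM Alexa 594-labeled, final) in 100 mM sodium acetate pH 7 was mixed with compound and 20 uM heparin and incubated 6 hr at 37 C.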
Tau fibril ThT: blocks human tau fibril formation measured by thioflavin T | recombinant tau K18 P301L (four-repeat tau fragment), heparin-induced fibrillization, ThT fluorescence | Potency, µM (highest dose often 57.4 µM), without a hit: at the highest dose activity, negative = inhibition, hits mostly inhibitors | 2.1% of 270,000 active | P10636; note: nearly all actives have a fitted effect of over 55% in size
Target sequence (P10636 561-689 P618L limits assumed): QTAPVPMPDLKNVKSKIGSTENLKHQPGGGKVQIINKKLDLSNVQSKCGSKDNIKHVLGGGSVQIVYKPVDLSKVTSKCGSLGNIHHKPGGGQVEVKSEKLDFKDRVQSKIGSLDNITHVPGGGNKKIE
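Heparin-induced (20 uM) aggregation of recombinant human K18 P301L tau, 15 uM unlabeled with 0.24 uM labeled, pH 7 acetate buffer, 6 hr at 37 C with compound. Fibrils quantified by 30 uM ThT fluorescence after 1 hr ambient incubation.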
TRb-SRC2 inh: inhibitors of human thyroid hormone receptor beta-SRC2 interaction; TRbeta-SRC2 peptide binding, fluorescence polarization; receptor liganded with 1 µM T3; 0.065% of 280,000 active; Potency, µM (series often up to 106 µM), for the others: at the highest dose activity change, negative = inhibition, most hits filed as inhibitors; AID 1469; P10828;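 note: plate controls were bound peptide for no effect and peptide without receptor for full effect; nearly all actives have a fitted effect of over 50% in size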
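Assay buffer: 20 mM Tris-HCl, 100 mM NaCl, 10% glycerol, 1 mM EDTA, 0.01% NP-40, 1 mM DTT, 1 uM T3, 5% DMSO; TRb LBD 0.6 uM, Texas Red SRC2 20 nM; FP after 5 hr.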
Tau FP inhib: inhibitors of human tau fibril formation; K18 P301L tau heparin fibrillization, Alexa594 FP, 6 h; 0.39% of 280,000 active; Potency, µM (titrated, usually from 57.7 µM), without a hit: at the top dose activity, negative = inhibition, most hits filed as inhibitors; P10636; note: nearly all actives have a fitted effect of over 55% in size
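Compound effects on tau fibrillization are measured by Alexa 594 fluorescence polarization (ex 555, em 632 nm). K18 P301L tau is used at 15 uM with 0.24 uM labeled tracer, and 20 uM heparin induces aggregation over 6 hr at 37 C.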
TR SRC2 fluor cs: counter-screen for TRb-SRC2 inhibitors: fluorescence interference | AID 1479 | 0.29% of 280,000 active | Potency, µM (top dose mostly 106 µM), inactives show at the top dose fluorescence change, negative = quenching | TRb/SRC2 Texas Red total fluorescence interference; active = well fitted curve in either direction with a large enough effect; inconclusive = small, poorly fitted or top-dose-only effect
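Human TRβ ligand-binding domain (0.6 uM) and Texas Red SRC2 peptide (20 nM) in Tris buffer with 1 uM T3 and 5% DMSO were incubated with pinned compound for 5 hr at ambient temperature. Total fluorescence was computed as S + 2P (555/632 nm).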
An asterisk follows results filed as active; ? = inconclusive; · = no result given; ! = a repeat was not active; [ ] = dose if it differs, or a comment. Shown are actives, neighbours in structure and some others; about 3.1% of the full set was active somewhere. Unless noted, calls come from the whole dose curve; as a rule, active = well fitted curve in the direction sought with a large enough effect; inconclusive = small, poorly fitted or top-dose-only effect, or another doubt; inactive = no such curve, though single readings can be large; an effect the other way counts as inactive or inconclusive. Unless noted, % is set by controls: 0 for no effect and ±100 for the full control effect; potency is the fitted concentration of half-maximal effect.

SMILES	GoLoco inh red	Tau fluor counter	Tau fibril ThT	TRb-SRC2 inh	Tau FP inhib	TR SRC2 fluor cs
Cc1cc(Nc2sc(C(=O)c3ccc(F)cc3)c(N)c2C(=O)Nc2ccc(F)cc2)ccc1Cl	·	10µM*[quencher]	20µM*	13%	-12%	-1%
CCOC(=O)C1=C(C)N(c2ccc(C)cc2)C(=O)/C1=C\c1cccs1	4%	-25%	16µM*	-10%	-18%	-1%
O=C(NCCc1c[nH]c2ccccc12)OCCSS(=O)(=O)O	9%	-15%	14µM*	-26%	?	-4%
CC(=O)Nc1cccc(NC(=O)CS(=O)(=O)c2cn(CC(=O)N3CCOCC3)c3ccccc23)c1	-1%	0%	-1%	5%	-6%	-4%
CC(C)CC(=O)N1c2nc(C(C)C)nn2C2(CCCCC2)[C@@H]2CCCC[C@@H]21	·	-7%	-2%	-1%	5%	6%
COc1ccccc1NC(=O)c1c(NCc2sccc2C)sc2c1CCCCC2	·	-19%	?	2%	0%	-2%
COc1ccccc1-c1c(-c2ccc(O)cc2O)n[nH]c1C(F)(F)F	1%	8.9µM*[quencher]	-6%	8%	1%	-1%
C/C(=N\NC(N)=O)c1ccc(Cl)s1	-1%	-12%	-13%	-3%	-7%	-2%
Cc1cccc(N2C(=O)CC(SC(=Nc3ccccc3)Nc3ccccc3)C2=O)c1 (centres undefined)	4%	?	-3%	1%	?	-1%
CC(C)COCC(CN(Cc1ccccc1)c1ccccc1)N1CCCC1 (centres undefined)	11µM*!	-22%	?	-2%	-9%	0%
C/C(=N\Nc1ccc(C(=O)c2c(C)cc3ccccn23)cc1[N+](=O)[O-])c1ccc(O)cc1	2%	?	?	-3%	?	-3%
CCOc1ccc(NCc2cccn2-c2nnc(N3CCC(C(=O)NCCc4ccc(OCC)c(OCC)c4)CC3)s2)cc1	·	?	?	-8%	?	-13%
COC(=O)c1cc(Cl)ccc1NC(=O)CSc1ncc(S(=O)(=O)c2ccc(Br)cc2)c(=O)[nH]1	·	-17%	32µM*	9%	?	6%
CCN(C(=O)c1cc2c(=O)n(CC)c3ccccc3c2s1)c1cccc(C(F)(F)F)c1	·	-15%	-9%	-6%	13%	-5%
COc1ccc(N(CC(=O)Nc2ccc3c(c2)OCO3)S(=O)(=O)c2ccccc2)cc1OC	4%	?	·	-7%	5%	-1%
Cn1c(=O)c2c(ncn2CC(=O)N/N=C/C=C/c2ccco2)n(C)c1=O	14%	-15%	?	-4%	-13%	2%
N#C/C(=C/c1ccc(N2CCCCCC2)o1)c1cccc(F)c1	84%	?	14µM*	-20%	?	-1%
COc1ccc(/C=N/NC(=O)c2ccc(O)cc2)cc1CN1CCCc2ccccc21	20%	14µM*[quencher]	?	0%	?	1%
Cc1ccc(-c2nc(-c3cc4cccc(OCc5ccccc5F)c4oc3=O)no2)cc1	·	-19%	-7%	-4%	-12%	-7%
Cc1cc2ccccc2n1CCNC(=O)c1ccccc1F	·	-20%	-14%	-7%	1%	0%
C=CCn1c(O)c(N=NC(=O)CNC(=O)/C=C/c2ccco2)c2ccccc21	1%	-11%	20µM*	-8%	-5%	-11%
CCOc1ccc(NC(=S)Nc2ccc(C)c([N+](=O)[O-])c2)cc1	4%	32µM*[quencher]	?	-5%	-4%	0%
CC(C)/C=C1\CC/C(=C\c2ccc(N(C)C)cc2)C1=O	269%	16%	2µM*	0%	19%	6%
C=CCN=c1scc(-c2ccco2)n1/N=C/c1ccc(O)c(O)c1O	18%	7.9µM*[quencher]	6.3µM*	9%	?	-7%
CN(C)CCCNc1cc(C(C)(C)C)nc2c(-c3ccccc3)cnn12	14%	22µM*[quencher]	?	5%	?	-3%
SMILES	GoLoco inh red	Tau fluor counter	Tau fibril ThT	TRb-SRC2 inh	Tau FP inhib	TR SRC2 fluor cs
CCOc1ccc(N=Nc2c(=O)[nH]n3c(=O)cc(C)[nH]c23)cc1	16%	-13%	3.5µM*	-1%	8%	-17%
CCOc1cc(/C=C2\C(=O)NN(c3ccccc3)C2=O)cc([N+](=O)[O-])c1O	-10%	-23%	?	-5%	-12%	-5%
O=C(CCCC(=O)OCC(Cl)=C(Cl)Cl)Nc1cccc(F)c1	-1%	3%	-7%	-4%	-1%	-1%
CCOc1ccc(/C=C2\SC(=S)N(C(C(=O)O)c3ccccc3)C2=O)cc1OC (centres undefined)	4%	-3%	?	-2%	1%	-5%
CCN(CC)c1ccc(/C=N/NC(=O)c2ccccn2)cc1	26%	-29%	10µM*	9%	0%	-2%
COc1ccc(Nc2nc(-c3ccc4c(c3)NC(=O)CO4)cs2)cc1	0%	13µM*[quencher]	7.9µM*	-3%	-2%	-3%
Cc1ccc(S(=O)(=O)[N-]c2nc3ccccc3nc2-[n+]2cc(C)cc(C)c2)cc1	3%	1%	-6%	-3%	1%	-3%
O=C1c2ccccc2C(=O)c2c1ccc(C(=O)O)c2-c1ccc2ccccc2c1	6%[14.2 µM]	·	·	·	·	·
COc1ccc(NC2=Nc3cccc4cccc2c34)cc1	27%	?	13µM*	11%	?	0%
C=CCN1C(=O)/C(=N/n2cnnc2)c2ccccc21	-15%	-10%	?	12%	-3%	3%
O=C(COc1ccc2ccccc2c1CN1CCOCC1)N1CCc2ccccc21	-8%	0%	-9%	2%	0%	0%
CC(C)NC(=O)Cn1nnc(-c2ccc(Cl)cc2)n1	·	?	25µM*	0%	?	-3%
CC(=O)Nc1ccc(-c2csc(Nc3cccc(C)n3)n2)cc1	8%	20µM*[quencher]	?	6%	8%	-7%
CCOC(=O)C1(C)/C(=N/Nc2ccc(S(N)(=O)=O)cc2)C(=O)C(=O)N1c1ccccc1 (centres undefined)	44%	-23%	11µM*	-1%	-1%	-3%
COc1cccc(CNc2ccc(N3CCCCC3)cc2)c1OC	-25%	?	14µM*	-25%	?	4%
COc1ccc2nc(Nc3ccc4c(c3)OCO4)sc2c1	-20%	?	?	-9%	1%	-7%
